Measurements reported in PubChem BioAssay AID1903 (Southern Research Specialized Biocontainment Screening …, 2009).
Among all 310,000 compounds or so, about 1,200 (0.39%) were called active. The rule behind the calls is not given here. Not all results are given here. Potency and affinity values are given separately.

target: Large T antigen (Simian virus 40) (UniProt P03070); test: TAg ATPase/helicase activity blockers – biochemical (AID 1903); settings: SV40 large T antigen ATPase/helicase inhibition assay; at 20 µM; hits give high values
Sequence (P03070 whole entry, looked up): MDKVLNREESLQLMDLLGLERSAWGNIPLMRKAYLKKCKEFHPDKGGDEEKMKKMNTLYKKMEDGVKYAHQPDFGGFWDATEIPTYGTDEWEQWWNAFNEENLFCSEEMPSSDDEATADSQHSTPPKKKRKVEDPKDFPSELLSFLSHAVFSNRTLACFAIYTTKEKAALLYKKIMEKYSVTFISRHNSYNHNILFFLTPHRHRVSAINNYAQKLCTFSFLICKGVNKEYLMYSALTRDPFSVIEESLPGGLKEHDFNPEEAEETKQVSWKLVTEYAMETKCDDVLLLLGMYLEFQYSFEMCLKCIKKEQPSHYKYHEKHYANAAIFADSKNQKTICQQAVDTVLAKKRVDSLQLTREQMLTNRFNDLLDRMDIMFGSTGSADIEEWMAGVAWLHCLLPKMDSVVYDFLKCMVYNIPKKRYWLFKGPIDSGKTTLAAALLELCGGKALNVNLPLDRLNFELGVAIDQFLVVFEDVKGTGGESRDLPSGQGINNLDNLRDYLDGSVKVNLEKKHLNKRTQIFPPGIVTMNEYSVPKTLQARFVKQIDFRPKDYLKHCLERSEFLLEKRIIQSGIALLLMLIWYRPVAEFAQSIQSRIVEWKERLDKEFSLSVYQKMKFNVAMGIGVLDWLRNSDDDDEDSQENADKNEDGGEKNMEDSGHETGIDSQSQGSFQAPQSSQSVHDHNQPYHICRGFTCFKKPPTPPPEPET

inhibition, inactive:
CCOc1ccc(C(=O)CCc2nc3ccccc3s2)cc1 17.3%
CCOC(=O)/C(C#N)=C/c1c(N2CCN(c3ccccc3)CC2)nc2c(C)cccn2c1=O 2.5%
COc1cc(Cl)c(C)cc1Nc1ncccn1 5.51%
CCCCCNC(=O)Cn1c(=O)c2c(ncn2CC(C)C)n(Cc2ccccc2)c1=O 9.03%
O=C(CSc1nnc(NC(=O)c2c(F)cccc2F)s1)NCc1ccccc1 9.61%
COCCn1c(=O)[nH]c2cc(C(=O)NCCN3CCN(c4ccccc4)CC3)ccc2c1=O 0.98%
Nc1nc2cc(S(=O)(=O)NC3=NCCCCC3)ccc2s1 37.1%
O=S(=O)(NC1=NCCCCC1)c1ccc2ccccc2c1 7.96%
O=S(=O)(Nc1nc2c(s1)CCCC2)c1ccc2ccccc2c1 21.8%
CCc1ccc(C(=O)OCC(=O)Nc2cccc(S(=O)(=O)NC3=NCCCCC3)c2)cc1 23%
CC1CC(=O)C2=C(C1)Nc1ccccc1N(C(=O)COc1ccccc1)C2c1ccco1 (configuration not stated) 5.78%
CCN(CC)Cc1c(O)ccc2c(=O)c(Oc3ccccc3OC)c(C)oc12 13.5%
Cc1c(-c2ccc(F)cc2)[n+](=O)c(-c2ccc(F)cc2)c(C)n1[O-] 17.5%
CC(C)(C)c1ccc(C(=O)NNC(=S)NCc2ccco2)cc1 12.7%
c1ccc(-c2nc3ccccn3c2NC2CCCC2)nc1 35%
Cc1ccc2nc(-c3ccncc3)c(NC3CCCC3)n2c1 11.4%
Cc1ccccc1Nc1c(-c2cccnc2)nc2ccccn12 11.7%
Cc1ccc2nc(-c3ccccn3)c(Nc3ccccc3C)n2c1 16.6%
CCCCCCC(=O)Oc1cccc(N2C(=O)C3CCCCC3C2=O)c1 (configuration not stated) 4.91%
CCOC(=O)N1CCN(S(=O)(=O)c2ccc(OCC(=O)OC)c(Cl)c2)CC1 -13.8%
N#C/C(=C\c1ccc2c(c1)OCO2)C(=O)NCc1ccco1 6.96%
CC(c1ccccc1)N1CCC(CNC(=S)Nc2cccc(Cl)c2)C1 (configuration not stated) 16.7%
C[C@@H]1O[C@@H](OC[C@H]2O[C@@H](Oc3c(-c4ccc(O)cc4)oc4cc(O)cc(O)c4c3=O)[C@H](O)[C@@H](O)[C@@H]2O)[C@H](O)[C@H](O)[C@H]1O 10%
O=c1c(O[C@@H]2O[C@H](CO)[C@@H](O)[C@H](O)[C@H]2O)c(-c2ccc(O)c(O)c2)oc2cc(O)cc(O)c12 2.85%
O=c1c(OC2OC(CO)C(O)C(O)C2OC2OC(CO)C(O)C(O)C2OC2OC(CO)C(O)C(O)C2O)c(-c2ccc(O)c(O)c2)oc2cc(O)cc(O)c12 (configuration not stated) 7.41%
CC1OC(OC2C(Oc3c(-c4ccc(O)cc4)oc4cc(O)cc(O)c4c3=O)OC(COC3O[C@@H](C)[C@H](O)[C@@H](O)C3O)C(O)C2O)C(O)C(O)C1O (some centres not stated) 3.2%
O=c1c(O[C@@H]2O[C@H](CO)[C@H](O)[C@H](O)[C@H]2O)c(-c2ccc(O)c(O)c2)oc2cc(O)cc(O)c12 -2.68%
C[C@@H]1O[C@@H](OC[C@H]2O[C@@H](Oc3c(-c4ccc(O)c(O)c4)oc4cc(O)cc(O)c4c3=O)[C@H](O)[C@@H](O)[C@@H]2O)[C@H](O)[C@H](O)[C@H]1O 5.24%
CC(=O)N/C(=C\c1ccc(F)cc1)C(=O)NC(C(=O)O)C(C)C (configuration not stated) 0.16%
O=c1cc(O)nc(SCc2ccccc2)n1-c1ccc(Cl)cc1 7.14%
COc1ccc(NC(=O)CC2SC(=NCc3ccccc3OC)NC2=O)cc1 (configuration not stated) 0.11%
COc1ccc(NC(=O)CSc2nnc(CC(=O)Nc3ccc(F)cc3)n2C)cc1 6.25%
O=C(COC(=O)C1CCCN1C(=O)C12CC3CC(CC(C3)C1)C2)c1ccc(Br)cc1 (configuration not stated) 3.8%
Cc1occc1C(=O)N1CCCC(N2CCN(c3ccccc3F)CC2)C1 (configuration not stated) 7.6%
O=C(NCC1CC1)[C@]1(C(F)(F)F)C[C@H](CCC2CCCCC2)CCCO1 2.31%
Fc1ccc(-c2nnc(CSc3nnc4ccccn34)o2)cc1 14.8%
O=C(O)C1OC(Oc2cc3oc(-c4ccccc4)cc(=O)c3c(O)c2O)C(O)C(O)C1O (configuration not stated) 17.2%
O=c1c(-c2ccc(O)cc2)coc2c(C3O[C@H](CO)[C@@H](O)[C@H](O)[C@H]3O)c(O)ccc12 (some centres not stated) 24.2%
O=c1cc(-c2ccc(O)cc2)oc2cc(O[C@@H]3O[C@H](CO)[C@@H](O)[C@H](O)[C@H]3O[C@@H]3OC[C@](O)(CO)[C@H]3O)cc(O)c12 8.96%
CC(=O)Cc1cc(=O)c2c(C)cc(O)c(C3OC(CO)C(O)C(O)C3O)c2o1 (configuration not stated) 5.68%
COc1c(O)cc2c(c1O)C1OC(CO)C(O)C(O)C1OC2=O (configuration not stated) 2.96%
O=c1cc(-c2ccc(O)cc2)oc2c([C@@H]3O[C@H](CO)[C@@H](O)[C@H](O)[C@H]3O)c(O)c([C@@H]3O[C@H](CO)[C@@H](O)[C@H](O)[C@H]3O)c(O)c12 7.48%
O=c1cc(-c2ccc(O)cc2)oc2c(C3OCC(O)C(O)C3O)c(O)c(C3OC(CO)C(O)C(O)C3O)c(O)c12 (configuration not stated) 45.1%
O=c1cc(-c2ccc(O)cc2)oc2c(C3O[C@H](CO)[C@@H](O)[C@H](O)[C@H]3O)c(O)cc(O)c12 (some centres not stated) 26%
CC(O)CNCCOc1ccccc1-c1ccccc1 (configuration not stated) 8.76%
CCOC(=O)CN1C(=O)NC(C)(c2ccc(OC(F)F)cc2)C1=O (configuration not stated) 11.6%
CCC1(C)N=c2c(c(=O)n(C)c(=O)n2C)=NO1 (configuration not stated) 2.8%
CC(C)CN1C(=O)NC2(CCCc3ccccc32)C1=O (configuration not stated) 25%
COc1ccc(/C=C(/NC(=O)c2ccc(C)cc2)C(=O)NCC2CCCO2)cc1 (configuration not stated) 9.41%
CCOC(=O)Nc1nc(-c2ccccc2)c(C(=O)c2ccccc2)s1 10%
c1ccc(C2[C@H]3CN(Cc4cccnc4)[C@H](c4ccccc4)C34CC2(c2cccnc2)C4)cc1 (some centres not stated) 5.83%
CCOC(=O)CSc1ncnc2c1cnn2-c1ccc(Cl)cc1 2.59%
COC(=O)c1nn(-c2ccccc2)c(Cl)c1/C=N/OCc1c(Cl)cccc1Cl 6.28%
COc1cc2c(cc1OC)CC(=O)N(C)CC2 -0.375%
COc1cc2c(cc1OC)CN(Cc1ccccc1)CC2 4.34%
COc1cc(NC(=O)CN2CCCCC2C)c(C)cc1[N+](=O)[O-] (configuration not stated) -0.94%
Nn1c(SCC(=O)NC(=O)NCc2ccco2)nnc1-c1ccc(OC(F)F)cc1 19.9%
Cc1ccc(Nc2n[nH]c(C)c2[N+](=O)[O-])cc1C 4.58%
Cc1ccc(Nc2n[nH]c(C)c2[N+](=O)[O-])cc1 -4.15%
O=C(NC1CCN(C(=O)Nc2ccc(F)cc2)CC1)c1ccc(F)cc1 -6.41%
CC1=C/C(=C(\c2ccc(O)c(C)c2)c2ccccc2S(=O)(=O)O)C=CC1=O 1.87%
O=C(O)c1cc(S(=O)(=O)O)ccc1O -2.3%
O=C(NCC(c1cccs1)N1CCOCC1)c1ccc(Cl)cc1 (configuration not stated) 20.7%
S=C(Nc1ccc(Nc2ccccc2)cc1)N1CCN(c2ncccn2)CC1 26.2%
COc1cc2c(cc1O)C(Cc1ccc(O)cc1)NCC2 (configuration not stated) 14.4%
COc1cc2c(cc1OC)C(Cc1ccc(O)cc1)NCC2 (configuration not stated) 70.4%
c1ccc(CCc2nn3c(Cn4nnc5ccccc54)nnc3s2)cc1 -1.97%
O=C1c2ccccc2CCCC12N=NCC2c1cccc2ccccc12 (configuration not stated) -6.72%
Cc1ncc(CO)c(/C=N/NC(=O)c2ccc(Br)cc2)c1O 3.1%
Cc1ncc(CO)c(/C=N/NC(=O)c2ccc(O)cc2)c1O 4.85%
O=C1C(Cc2ccccc2)Nc2ncnc(N3CCCCC3)c2N1Cc1ccc(Cl)cc1 (configuration not stated) 23.8%
Oc1ccc(C2=NNC(c3ccc(O)cc3)=NN2)cc1 6.31%
Oc1ccc(-c2cccc(-c3ccc(O)cc3)n2)cc1 24.3%
C=CS(=O)(=O)c1sc(Cl)c(N2CCOCC2)c1[N+](=O)[O-] 28.6%
C=CSc1sc(Cl)c(N2CCOCC2)c1[N+](=O)[O-] 15.5%
Cc1nc(-c2ccc(C(=O)Nc3cccc(Br)c3)cc2)cs1 5.4%
O=C(O)c1cn(CCOc2ccccc2Cl)c2ccccc12 -2.87%
CCNC(=O)NC(=O)CN(C)c1ccccc1 1.38%
COc1ccc(N(CC(=O)Nc2cc(C)on2)S(=O)(=O)c2cc(C)ccc2C)cc1 -9.08%
COc1cc(C(=O)O)ccc1Cl 8.61%
Cc1cccc(N=Nc2cnc(N)s2)c1 14.7%
COc1ccc(/C=C/C(=O)N(Cc2ccccc2)c2ccccn2)cc1OC -1.52%
O=C(/C=C/c1c(F)cccc1Cl)Nc1nc2ccccc2[nH]1 9%
COc1ccc2cc(C(=O)CS(=O)(=O)c3ccccc3)c(=O)oc2c1 3.93%
O=C(CS(=O)(=O)c1ccccc1)c1cc2ccccc2oc1=O 32.7%
Cc1cc(NC(=O)c2nn3cccnc3c2Cl)no1 4.99%
Clc1ccc(-c2cnc3ccccc3n2)cc1 5.89%
